Results on 19 compounds are retold here after PubChem BioAssay (NCI).

About 79,000 compounds went through this panel and 15% of them were active in at least one assay; those are over-represented in the sample as a whole. Values without a mark were called inactive. Rule as the data show it: active = growth inhibition above about 70%; inactive = the rest.

This experiment is described as follows: NCI Yeast Anticancer Drug Screen. Data for the CLN2oe strain (AID 163).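 Also: 0% = growth of vehicle-only control cultures.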 The settings on record: S. cerevisiae CLN2oe strain, at 3.7 µM, stronger effect = higher value. In outline: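 Here, growth inhibition in a cell-cycle-altered yeast strain after compound exposure was quantified against vehicle control growth.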
As for `C/C(=N\O)C1CC2C=C(C#N)C1N(Cc1ccccc1)C2` (centres undefined), the growth inhibition was -14%.
As for `O=[N+]([O-])C(=C(Sc1ccccc1)Sc1ccccc1)C(Cl)=C(Cl)Cl`, the growth inhibition is 16%.
The same measure for `CCCCCCCCCC/C=C\C(=O)O`: 25%; for `COc1ccc(N=C2C(=O)Nc3ccc(Br)cc32)cc1`: 23%; for `COc1ccccc1C(=O)OCC1CCCN2CCCCC12` (centres undefined): -1%.
The same measure for `CC(C)(Br)C(=O)/C=C/c1ccc(Cl)c(Cl)c1`: -1%; for `Nc1ccccc1CC(O)C(=O)O` (centres undefined): 9%; for `CC(=O)N/N=C/C(C)(C)C(C)(C)/C=N/NC(C)=O`: 11%.
In the case of `CN(C)c1nc2sc3c(c2c(=O)o1)CCCC3`, the growth inhibition is -1%.
Then `CC(C)OC(=O)Oc1ccccc1OC(=O)OC(C)C`, with 4%; and `Cc1ccc(N)c(S)c1`, with -3%; and `O=C(O)c1ccccc1NC(=S)c1ccccc1`, with 11%.
Then `COC(=O)c1ccc(NCC2=CC(=O)C=CC2=O)cc1O`, with 33%.
Then `NC(N)=N/N=C\c1c2ccccc2cc2ccccc12`, with 6%.
On to `COC(=O)CSSCc1ccc([N+](=O)[O-])cc1`, for which the growth inhibition was -6%.
Turning to `CCS(=O)(=O)c1ccc(/C=C/C=N/NC(=S)NCC(C)C)cc1`, the growth inhibition was -2%.
As for `N#CC(C(=O)Nc1ccccc1)C1=C(Cl)C(=O)c2ccccc2C1=O` (centres undefined), the growth inhibition is 45%.
As for `C[C@H](CCC(=O)NN)[C@H]1CC[C@H]2[C@@H]3CC[C@@H]4C[C@H](O)CC[C@]4(C)[C@H]3CC[C@]12C`, the growth inhibition is 2%.
Then `CC[n+]1ccc2c(C)c3[nH]c4ccc(O)cc4c3c(C)c2c1`, with 17%.
